{
  "source": "the supplement of paper PMC12340641",
  "note": "± gives the standard deviation of the averaged measurements.",
  "data": [
    {"system": "HEK293FT dCK*-IKZF1", "assay": "relative growth recovery (pomalidomide 10 uM = 100%, DMSO = 0%); higher = more growth rescue (IKZF1 fusion degradation)", "details": "compound concentration: 5 uM; AraC concentration: 0.3 uM; overnight pretreatment + 4 days AraC", "in_short": "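On day 5, whole-well imaging was used to count Hoechst 33342-stained nuclei of HEK293FT cells stably carrying a deoxycytidine kinase–IKZF1 fusion. These cells had received 5 μM compound 2 h after seeding, followed after overnight at 37 °C by a nucleoside suicide substrate at 0.3 μM plus medium for 4 days. Growth recovery was normalised on each plate against a reference degrader and vehicle, which defined 100% and 0%, and values are duplicate means from separate days.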", "units": {"relative growth recovery": "%"}, "values": [
      {"smiles": "CO[C@H]1C[C@H](O[C@H]2CC[C@@]3(C)[C@H](CC[C@@H]4[C@@H]3CC[C@]3(C)[C@@H](C5=CC(=O)OC5)[C@@H](OC(C)=O)C[C@]43O)C2)O[C@@H](C)[C@@H]1O", "note": "[Oleandrin]", "relative growth recovery": -12.7},
      {"smiles": "CC(C)C[C@H](NC(=O)[C@@H](O)[C@H](N)Cc1ccccc1)C(=O)NCCOCCOCCOCC(=O)O[C@H]1CC[C@H]2[C@@H]3CC[C@H]4CC(=O)CC[C@]4(C)[C@H]3CC[C@]12C.O=C(O)C(F)(F)F", "note": "[PROTAC AR Degrader-4 (TFA)]", "relative growth recovery": 8.26},
      {"smiles": "COc1cc([C@@H]2c3cc4c(cc3[C@H](O)[C@H]3COC(=O)[C@H]23)OCO4)cc(OC)c1OC", "relative growth recovery": -11.7},
      {"smiles": "C[C@]12CC[C@H](O)C[C@H]1CC[C@@H]1[C@@H]2CC[C@]2(C)[C@@H](C3=CC(=O)OC3)CC[C@]12O", "note": "[digitoxigenin]", "relative growth recovery": -12.2},
      {"smiles": "CCCCCCCCCCCCCCCC[n+]1ccccc1", "relative growth recovery": -13},
      {"smiles": "C[C@H]1CCC/C=C/C2C[C@H](O)C[C@H]2[C@H](O)/C=C/C(=O)O1", "note": "(stereo partly drawn) [brefeldin-a]", "relative growth recovery": -10},
      {"smiles": "c1ccc2c(c1)Sc1ccccc1N2CC1CN2CCC1CC2", "note": "(stereo not drawn) [levomequitazine]", "relative growth recovery": 0.35},
      {"smiles": "CCC(C)[C@H]1O[C@]2(C=C[C@@H]1C)C[C@@H]1C[C@@H](C/C=C(\\C)[C@@H](OC3C[C@H](OC)C(O[C@H]4C[C@H](OC)[C@@H](O)[C@H](C)O4)[C@H](C)O3)[C@@H](C)/C=C/C=C3\\CO[C@@H]4[C@H](O)C(C)=C[C@@H](C(=O)O1)[C@]34O)O2", "note": "(stereo partly drawn) [ABAMECTIN (avermectin B1a shown)]", "relative growth recovery": -3.08},
      {"smiles": "O=C1c2ccccc2C(=O)c2ccccc21", "note": "[anthraquinone]", "relative growth recovery": -0.655},
      {"smiles": "O=c1c2ccccc2[se]n1-c1ccccc1", "relative growth recovery": -0.075},
      {"smiles": "C(=C\\c1ccccc1)/CN1CCN(CCOC(c2ccccc2)c2ccccc2)CC1", "relative growth recovery": 0.86},
      {"smiles": "C=C1[C@@H](C)[C@H]2[C@H](Cc3ccccc3)NC(=O)[C@]23OC(=O)/C=C/[C@H](O)CCC[C@@H](C)C/C=C/[C@H]3[C@@H]1O", "note": "[Cytochalasin B]", "relative growth recovery": -8.39},
      {"smiles": "ClC(C=C3)=C(Cl)C=[C@@]3[C@H]2C1=CC=CC=C1[C@H](NC)C2", "note": "[indatraline]", "relative growth recovery": -3.33},
      {"smiles": "NCC1(CC(=O)O)CCCCC1", "relative growth recovery": -0.56},
      {"smiles": "CCCCC1(C2CCCC2)Cc2cc(OCCCC(=O)O)c(Cl)c(Cl)c2C1=O", "note": "(stereo not drawn)", "relative growth recovery": 0.8},
      {"smiles": "O=C(CCCN1CCC2(CC1)C(=O)NCN2c1ccccc1)c1ccc(F)cc1", "note": "[spiperone]", "relative growth recovery": -0.995},
      {"smiles": "Oc1c(I)cc(I)cc1I", "relative growth recovery": 2.79},
      {"smiles": "COC[C@H]1OC(=O)c2coc3c2[C@@]1(C)C1=C(C3=O)[C@@H]2CCC(=O)[C@@]2(C)C[C@H]1OC(C)=O", "note": "[Wortmannin]", "relative growth recovery": 1.92},
      {"smiles": "OC1=[C@]([C@]2=C(O)C(C(C=O)=C(O)C(O)=C3C(C)C)=C3C=C2C)C(C)=CC4=C1C(C=O)=C(O)C(O)=C4C(C)C", "note": "[gossypol]", "relative growth recovery": -11.7},
      {"smiles": "O=c1[nH]c2ccccc2n1C1CCN(CCCC(c2ccc(F)cc2)c2ccc(F)cc2)CC1", "note": "[Pimozide]", "relative growth recovery": -1.04},
      {"smiles": "Cc1cc(O)c2c(=O)c3c(O)cc(O)c4c5c(O)cc(O)c6c(=O)c7c(O)cc(C)c8c1c2c(c34)c(c78)c65", "note": "[Hypericin]", "relative growth recovery": -3.8},
      {"smiles": "CC[C@H]1CN2CCc3cc(OC)c(OC)cc3C2C[C@@H]1CC1NCCc2cc(OC)c(OC)cc21", "note": "(stereo partly drawn)", "relative growth recovery": -12.4},
      {"smiles": "CN(C)C(=S)SSC(=S)N(C)C", "relative growth recovery": -12.7},
      {"smiles": "COc1ccc2c(c1)/C(=C/c1cnc[nH]1)C(=O)N2", "relative growth recovery": -7.43},
      {"smiles": "CC[C@@H](C(=O)O)C1CC[C@H](C)C([C@@H](C)[C@H](O)[C@H](C)C(=O)[C@H](CC)C2O[C@]3(C=C[C@@H](O)[C@]4(CC[C@@](C)(C5CC[C@](O)(CC)[C@H](C)O5)O4)O3)[C@H](C)C[C@@H]2C)O1", "note": "(stereo partly drawn) [Salinomycin (Procoxacin)]", "relative growth recovery": -1.1},
      {"smiles": "C[C@]12CC[C@H](O)C[C@H]1CC[C@@H]1[C@@H]2C[C@@H](O)[C@]2(C)[C@@H](C3=CC(=O)OC3)CC[C@]12O", "note": "[Digoxigenin]", "relative growth recovery": -10.9},
      {"smiles": "Fc1ccc(C(OCCN2CCN(C/C=C/c3ccccc3)CC2)c2ccc(F)cc2)cc1", "relative growth recovery": 8.18},
      {"smiles": "COc1cc2c(c(OC)c1OC)-c1ccc(OC)c(=O)cc1[C@@H](NC(C)=O)CC2", "note": "[Colchicine]", "relative growth recovery": "-12.2 ± 0.36"}
    ]}
  ]
}
